The list is not random: actives were taken first. Their share in the collection is about 32%.
CYP2C19 inhib = inhibitors of human CYP2C19. CYP2C19 Supersomes, luciferin-H EGE luminescence, 30 min. P33261. 96,000 compounds, 21% hits. AID 778. inhibition, % at 5 µM;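 active = CYP2C19 inhibition above a set limit at 5 µM in the primary screen, cut at about 50% in these data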;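 also: plate controls were negative control wells for no effect and 2.5 mM tranylcypromine positive control for full effect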
PostGolgi yeast = growth inhibition of a yeast mutant, post-Golgi transport screen. post-Golgi transport phenotypic cell assay. inhibition, % at 10 µM. 98,000 compounds, 0.9% hits. AID 739;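 also: yeast cells grown in 1536-well plates; yeast grown about 18 h at 30C before absorbance read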
CYP2C9 act = activators of human CYP2C9; activation factor at 5 µM; recombinant CYP2C9, luciferin-H conversion, luminescence; stronger effect = higher value; factor 1 = untreated enzyme, 0 = blocked; P11712; 96,000 compounds, 1.4% hits;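 active = activation factor of 2 or more for CYP2C9 at a 5 µM dose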;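 also: 0 = sulfaphenazole-blocked wells and 1 = vehicle-only wells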
Target sequence (P11712 whole entry, looked up): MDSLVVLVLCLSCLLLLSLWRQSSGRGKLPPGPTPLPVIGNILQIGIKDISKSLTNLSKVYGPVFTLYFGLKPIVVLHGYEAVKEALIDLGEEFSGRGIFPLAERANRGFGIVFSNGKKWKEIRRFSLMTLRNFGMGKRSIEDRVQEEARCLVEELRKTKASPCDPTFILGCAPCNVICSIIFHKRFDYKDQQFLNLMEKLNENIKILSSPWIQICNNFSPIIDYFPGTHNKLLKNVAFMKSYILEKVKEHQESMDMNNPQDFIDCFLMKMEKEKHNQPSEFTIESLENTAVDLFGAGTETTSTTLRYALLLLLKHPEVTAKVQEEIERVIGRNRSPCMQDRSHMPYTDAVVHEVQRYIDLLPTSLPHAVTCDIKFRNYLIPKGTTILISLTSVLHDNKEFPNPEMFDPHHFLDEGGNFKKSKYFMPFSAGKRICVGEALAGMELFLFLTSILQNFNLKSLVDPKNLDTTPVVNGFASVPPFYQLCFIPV
CYP2C9 inhib = blocks human cytochrome P450 2C9; CYP2C9 Supersomes, luciferin-H conversion, luminescence; 96,000 compounds, 20% hits; inhibition, % at 5 µM;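 active = blocking of liver enzyme CYP2C9 beyond about 50% at 5 µM, limit read from the data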
PostGolgi ctrl = inhibits growth of the yeast control strain. efflux-deficient yeast background strain, growth absorbance A615, 16 h. inhibition, % at 10 µM. 98,000 compounds, 5% hits. AID 738
CYP2C19 activ = increases human CYP2C19 enzyme activity. AID 1025. 96,000 tested, under 10 active. recombinant CYP2C19, luciferin-H EGE luminescence; stronger effect = higher value; 0 = fully inhibited enzyme, 1 = untreated enzyme. activation factor at 5 µM. P33261;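 active = activation factor of at least 2 at 5 µM in the primary screen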;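 also: 0 = wells with 2.5 mM tranylcypromine and 1 = vehicle-only wells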
Starred values were filed as active, the others as inactive; . = no result shown. Rule as the data show it, unless noted: active = inhibition above about 30%; inactive = the rest.

SMILES	CYP2C19 inhib	PostGolgi yeast	CYP2C9 act	CYP2C9 inhib	PostGolgi ctrl	CYP2C19 activ
CC(OC(=O)c1cc2sccc2n1C)C(=O)NCC1CCCO1 (stereo unspecified)	33.4	-1.7	0.6	42.3	4.3	0.7
COc1ccccc1N(CC(=O)Nc1cc(C)on1)S(=O)(=O)c1ccc(Cl)cc1	90.8*	-2.6	0	97.7*	21.6	0.1
Cc1ccc(C(=O)N2CCN(c3ccc(Cl)cc3)CC2)cc1	54.2*	5.4	0.5	51.4*	20.2	0.5
CCc1cc(C)cc(OCCNC(=O)c2cncc(Br)c2)c1	71.6*	1.2	0.8	23.1	13.3	0.3
CN1C(=O)C2ON(c3ccccc3)C(c3cccs3)C2C1=O (stereo unspecified)	59.3*	-8.3	0.7	33.4	-1.9	0.4
CCC1CCCCN1C(=O)CSc1nc(N)c(NC(=O)c2ccc(OC)c(OC)c2)c(=O)[nH]1 (stereo unspecified)	-4.2	-1.3	0.9	12.9	-0.5	1
O=C(NCc1ccco1)c1ccc2c(=O)n(CCC3=CCCCC3)c(=O)[nH]c2c1	13.0	-5.9	0.6	43.0	-1.0	0.9
CO/N=C/C(=N\Nc1ccc(OC)cc1)C(=O)c1ccc(OC)cc1	31.7	-8.0	0.3	68.5*	3.7	0.7
COCCCn1c(N)c(-c2nc3ccccc3n2C)c2nc3ccccc3nc21	70.5*	10.2	0.3	66.1*	73.2*	0.3
COc1ccc(C(=O)NC2CCN(C(=S)Nc3cccc(C)c3C)CC2)cc1	-8.4	-10.1	1.1	-13.2	1.4	1.1
O=C(CCC(=O)NC1CCCCCC1)Nc1nnc(C(F)(F)F)s1	-1.2	-5.5	0.3	66.0*	-0.1	1
Cc1ccc(C2CC(c3ccccc3)n3ncnc3N2)cc1 (stereo unspecified)	98.5*	1.6	0.4	64.8*	0.7	0
Cc1ccc(C(C)C)c(OCCNS(C)(=O)=O)c1	7.3	-7.7	1	4.0	9.1	0.9
CC(C)NC(=O)COC(=O)c1ccc(NS(=O)(=O)c2ccc3c(c2)OCCO3)cc1	76.0*	-6.6	0	96.6*	2.1	0.2
c1cn(CCCNc2ncnc3sc4c(c23)CCC4)cn1	100.4*	15.1	0	96.8*	4.1	0
O=C1c2ccccc2C(=O)N1CCn1c(=O)oc2ccccc21	31.5	11.7	1.1	-8.7	2.7	0.7
CCCC(=O)Nc1nc2c(OC)ccc(OC)c2s1	29.7	-1.6	0.4	60.9*	10.0	0.7
Cc1ccc(NC(=O)C2(c3ccccc3)CC2(Cl)Cl)cc1C (stereo unspecified)	74.1*	2.2	0.7	30.2	19.7	0.3
CNC(=O)COC(=O)c1ccccc1Oc1ccccc1	34.0	2.4	1	-2.6	-0.6	0.7
Cc1cccc(OCCn2c(NC(=O)c3ccco3)nc3ccccc32)c1	8.9	2.6	1	4.7	50.8*	0.9
O=c1[nH]c2ccccc2n1CCCSc1cnc2ccccc2n1	63.4*	5.4	0.2	84.9*	42.9*	0.4
Cc1c(C(=O)NCc2cccnc2)oc2ccc(S(=O)(=O)N3CCCCCC3)cc12	21.1	-1.3	0.5	50.6*	41.6*	0.8
c1ccc(-c2nn3c(C4CCCCC4)nnc3s2)cc1	20.7	13.6	0.6	37.7	17.1	0.8
C/C(=N/NC(=O)c1ccc2c(c1)OCO2)c1cccc(NC(=O)C(C)(C)C)c1	3.5	-0.8	0.6	37.6	0.8	1
O=C(O)C1C2CCC(O2)C1C(=O)NCCC1=CCCCC1 (stereo unspecified)	16.9	-2.1	1	4.8	30.4*	0.8
SMILES	CYP2C19 inhib	PostGolgi yeast	CYP2C9 act	CYP2C9 inhib	PostGolgi ctrl	CYP2C19 activ
OCCNc1nc(SCc2ccccc2)nc2sc3c(c12)CCC3	46.6	-0.9	0.3	67.6*	74.2*	0.5
COc1ccc(/C=N/N2CCN(c3ccncc3S(=O)(=O)N3CCCCC3)CC2)cc1	22.4	12.7	1.1	-5.3	24.2	0.8
O=C(COC(=O)c1cccs1)NCCN1C(=O)CSC1=O	62.9*	-12.2	1.3	-32.1	0.8	0.4
Oc1ccccc1-c1cc(-c2ccccc2)no1	0.6	2.9	0.8	16.5	43.0*	1
COC(=O)c1cc(OC)c(OC)cc1NC(=O)CCC1CCCC1	11.4	0.0	1	-3.9	26.5	0.9
O=C(c1ccc(Cl)cc1)c1ccc(CN2C(=O)c3ccccc3C2=O)o1	11.3	0.6	0.5	45.9	22.5	0.9
COc1cccc(-c2nnc(SCc3nc4ccccc4[nH]3)n2N)c1	21.9	11.2	1.1	-12.6	10.1	0.8
Oc1ccc(N2CCN(c3ncnc4sc5c(c34)CCC5)CC2)cc1	11.7	14.9	1	-3.8	1.4	0.9
CCOC(=O)N1CCC(NC(=O)Cn2c3c(c(-c4ccccc4Cl)cc2=O)CCC3)CC1	45.7	-4.6	0.5	54.0*	3.5	0.5
O=C(NC1CCCCC1)C1CCCN1C(=O)NCc1ccccc1 (stereo unspecified)	9.3	-7.0	0.8	23.5	-5.3	0.9
CCc1nnc(NS(=O)(=O)c2ccc(NC(=S)NC(=O)/C=C/c3ccc(C(C)C)cc3)cc2)s1	22.0	5.2	0.2	76.6*	12.5	0.8
CC(C)Cn1c(=O)c2ccccc2c2ccccc2c1=O	35.0	2.6	0.9	13.5	33.5*	0.7
O=c1c2c3c(sc2n2cnnc2n1C1CCCCC1)CCC3	13.2	.	0.9	14.3	.	0.9
Cc1ccc(NC2SC(=O)N(CC(=O)O)C2=O)cc1 (stereo unspecified)	-6.4	4.1	0.4	61.0*	2.2	1.1
O=C1CSC(=S)N1CC1CCCO1 (stereo unspecified)	19.6	6.9	0.8	20.0	8.4	0.8
COc1ccccc1N1CCN(C(=O)c2cccc(N3C(=O)NC4CC3(C)Oc3ccccc34)c2)CC1 (stereo unspecified)	4.4	-4.1	0.9	13.0	5.6	1
COC(=O)[C@H](C)NC(=O)NC1CCCc2ccccc21 (stereo partly specified)	12.7	-0.8	1	-4.0	6.5	0.9
Cc1cccc(OCCCSc2nc3ccccc3[nH]2)c1	76.7*	2.5	1	1.6	33.6*	0.2
CCCCOc1ccc(C(=O)N/C(=C\c2ccc(OC)cc2)C(=O)OCc2ccco2)cc1	37.5	-3.5	0.3	65.1*	20.5	0.6
O=C(COC(=O)C1CCN(S(=O)(=O)c2cccc3cccnc23)CC1)c1ccc([N+](=O)[O-])cc1	-8.9	-4.8	1.5	-50.8	1.6	1.1
C=CCn1c(SC/C=C/c2ccccc2)nnc1-c1sc(N)nc1C	41.0	-1.6	0.6	38.2	18.2	0.6
CCOC(=O)C1C(=O)OC2(CCOC(C)(C)C2)C1C(=O)OCC (stereo unspecified)	18.5	1.5	1.2	-17.3	-12.8	0.8

Screens deposited in PubChem by several laboratories.
